About 83,000 compounds went through this panel and 20% of them were active in at least one assay; those are over-represented in the sample as a whole.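 Single-dose data. Exposure time 48 hours. Values below 10 considered active.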 Values without a mark were called inactive. Calls of active or inactive are those of the source.
System: MDA-MB-468 breast
Assay: NCI-60 one-dose screen, 48 h (100 = growth as untreated, 0 = no growth, -100 = all killed)
Conditions: 10 µM unless noted

Point of comparison: `CN(C)c1ccc(/C=N/NC(=O)COc2cc(=O)n(C)c3ccccc23)cc1`, growth 105%. Against it:
- COc1ccc(N2C(=O)CC(c3cc(OC)c(OC)c(OC)c3)C3C2=NC(=O)N3C)cc1 (configuration not stated) — lower, 98.9%
- O=[N+]([O-])c1ccc(N/N=C(\C(=N/Nc2ccc([N+](=O)[O-])cc2[N+](=O)[O-])c2ccccc2)c2ccccc2)c([N+](=O)[O-])c1 — lower, 86.4%
- CN1CCc2c(Sc3ccc(C(=O)NO)cc3)c3ccccc3n2C1 — lower, 21%
- CC(=O)OC[C@H]1O[C@H](OC(C)=O)[C@H](NC(=O)/C=C/CCl)[C@@H](OC(C)=O)[C@@H]1OC(C)=O — lower, 75.3%
- FC(F)(F)Sc1ccc(/C=C/c2cc(/C=C/c3ccc(SC(F)(F)F)cc3)n(-c3ccccc3)n2)cc1 — lower, 95.8%
- COc1ccc(-c2ccc3c(c2)sc2nc(-c4ccc(F)cc4)cn23)cc1 — lower, 66.7%
- CC1=C/C(=N\N=C2/C=C(C)CC(C)(C)C2)CC(C)(C)C1 — lower, 98.5%
- CN1C(=O)/C(=C/c2ccc(C(=O)Nc3ncc(Cc4cc(Cl)ccc4Cl)s3)cc2)SC1=S — lower, 44.2%
- C[C@]12C=CC(=O)C=C1CCC1C2[C@@H](O)C[C@@]2(C)C1CC[C@]2(O)C(=O)COC(=O)CCC(=O)O (some centres not stated) — higher, 115%
- CCOC(=O)C1=NN(c2ccccc2)C2=NC(=O)/C(=C\c3cn(-c4ccccc4)nc3-c3cc4ccccc4o3)C(=O)N12 — higher, 111%
- Cc1nc2c(c(=O)[nH]1)OCN(Cc1ccccc1)C2 — higher, 108%
- CNC(=O)c1cc(Oc2ccc(NC(=O)Nc3ccc(Cl)c(OC(C)C)c3)c(F)c2)ccn1 — lower, 11.8%
- S=C(Nc1ccccc1)c1ccccn1 — lower, 101%
- O=C(CSc1nc2ccccc2c(=O)n1-c1ccccc1)N/N=C/c1ccc(Oc2ccc(Br)cc2)cc1 — lower, 65.1%
- CC(=O)O[C@H]1CC[C@]2(C)[C@H]3CC=C4[C@@H]5CC(C)(C)CC[C@]5(C(=O)N5CCN(CCC#N)CC5)CC[C@@]4(C)[C@]3(C)CC[C@H]2C1(C)C — lower, 32.2%
- COc1ccc(/C=C2/SC(=S)NC2=O)c(OC)c1OC — lower, 65.4%
- O=C(CCOCCNC(=O)COc1ccc2c(c1)OCC(c1ccc(F)cc1)C2=O)NCCCC(O)(P(=O)(O)O)P(=O)(O)O (configuration not stated) — higher, 106%
- Brc1ccc(Nc2csc(-c3ccccn3)n2)cc1 — lower, 97.5%
- NC(=S)CN1CCOCC1 — lower, 104%
- Cc1ccc(C2CC(c3ccc(Nc4nc(NCCO)nc(Nc5ccc(Cl)cc5)n4)cc3)=NN2c2cc(Cl)cc(Cl)c2)cc1 (configuration not stated) — lower, 102%

In the case of `C=CCN(CC=C)C(=O)[C@H](CC)[C@@H]1CC[C@@H](C)[C@@H]([C@H](C)[C@@H](O)[C@@H](C)C(=O)[C@H](CC)C2O[C@]3(C=CC(=O)[C@]4(CC[C@@](C)([C@H]5CC[C@](O)(CC)[C@H](C)O5)O4)O3)[C@H](C)C[C@@H]2C)O1` (some centres not stated), the growth is reported as -17.4% (active).
`CC1(C)C(=O)/C(=C\c2ccco2)C[C@]2(C)[C@H]3CC[C@@H]4[C@@H](C(=O)/C=C/c5ccco5)CC[C@@]4(C)[C@]3(C)CC[C@@H]12` was tested, and the growth was -1.49% (active).
In the case of `CCCCc1n(Cc2ccc3ccccc3c2)c2ccccc2[n+]1Cc1ccc2ccccc2c1`, the growth is reported as -78.1% (active).
`COc1cc([C@@H]2c3cc4c(cc3[C@H](O)[C@H]3COC(=O)[C@H]23)OCO4)cc(OC)c1OC` was tested, and the growth was -17.5% (active).
`COc1ccc(Nc2ncc(I)c(NCCCNC(=O)C3CCC3)n2)cc1` was tested, and the growth was -14.9% (active).
In the case of `OC1CCN(CCCOc2c3ccc(Cl)cc3nc3c2oc2ccc(Cl)cc23)CC1`, the growth is reported as 1% (active).

Source: PubChem BioAssay (NCI)
